Assay outcomes as filed in PubChem.
Anthrax LF inh2 – inhibitors of Bacillus anthracis lethal factor protease. inhibition, % at 10 µM. multiplex microsphere protease cleavage assay, LF. P15917. 360,000 tested, 0.12% active; note: plate controls were buffer without enzyme for full effect and enzyme alone for no effect
Target sequence (P15917 whole entry, looked up): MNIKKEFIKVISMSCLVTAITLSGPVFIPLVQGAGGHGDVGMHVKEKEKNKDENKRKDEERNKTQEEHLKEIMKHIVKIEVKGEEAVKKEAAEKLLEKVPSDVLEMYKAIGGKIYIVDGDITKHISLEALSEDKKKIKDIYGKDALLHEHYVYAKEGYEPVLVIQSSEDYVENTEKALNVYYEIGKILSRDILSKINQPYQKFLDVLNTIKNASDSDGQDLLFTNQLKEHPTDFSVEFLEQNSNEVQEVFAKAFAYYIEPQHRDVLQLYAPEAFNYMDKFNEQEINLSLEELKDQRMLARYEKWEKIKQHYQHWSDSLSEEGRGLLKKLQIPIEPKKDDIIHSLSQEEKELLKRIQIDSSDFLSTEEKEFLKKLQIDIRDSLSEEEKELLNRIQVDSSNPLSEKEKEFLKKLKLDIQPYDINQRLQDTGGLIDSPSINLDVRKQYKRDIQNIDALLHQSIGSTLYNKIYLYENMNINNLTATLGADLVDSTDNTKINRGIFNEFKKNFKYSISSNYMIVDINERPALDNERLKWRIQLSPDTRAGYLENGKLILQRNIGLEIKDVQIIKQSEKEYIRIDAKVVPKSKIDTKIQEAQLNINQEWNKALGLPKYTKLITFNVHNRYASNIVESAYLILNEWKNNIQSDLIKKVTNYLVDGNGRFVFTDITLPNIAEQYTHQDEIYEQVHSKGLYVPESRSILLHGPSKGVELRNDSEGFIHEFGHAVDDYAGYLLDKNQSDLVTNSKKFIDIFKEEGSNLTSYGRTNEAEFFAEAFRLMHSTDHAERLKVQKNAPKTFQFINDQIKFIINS
BoNT F protease – inhibitors of Botulinum neurotoxin F light chain protease; Multiplex microsphere protease cleavage assay, flow cytometry; inhibition, % at 10 µM; 360,000 tested, 0.22% active; in the data active = inhibition above about 35%, passing the limit was not always enough; inconclusive = no clear call, values can overlap the other calls; note: plate controls were buffer without enzyme for full effect and enzyme alone for no effect
Autofluor counter – flagged as autofluorescent in microsphere protease counterscreen; 360,000 tested, 3.1% active; compound autofluorescence counterscreen, microsphere flow cytometry; active compounds read high; fluorescence intensity (no concentration beside the values); in the data active = fluorescence intensity above about 16000; inconclusive = no clear call, values can overlap the other calls
CCHFV vOTU inh – CCHFV vOTU protease inhibition; Pep-AMC fluorescence; inhibition, % at 11.5 µM; 370,000 tested, 0.55% active; AID 651958; in the data active = inhibition above about 30%; note: 0% = vehicle wells with enzyme and 100% = no enzyme wells
BoNT A protease – BoNT A light chain protease inhibition. inhibition, % at 10 µM. multiplex microsphere protease substrate cleavage, flow cytometry. 360,000 tested, 0.17% active; note: plate controls were buffer without enzyme for full effect and enzyme alone for no effect
SARS 3CLpro inh – SARS-CoV 3CLpro protease inhibition | P0C6X7 | recombinant SARS-CoV 3CLpro, quenched FRET peptide cleavage | inhibition, % at 6 µM | 290,000 tested, 0.14% active | AID 1706; in the data active = inhibition above about 12%
Numbers without * were called inactive; ? = inconclusive; . = no result shown. This is a sample that favours compounds with a hit; in the whole collection about 3.9% have one here. Cut-off read from the data, not from the text of the source, unless noted: active = inhibition above about 30%; inconclusive = no clear call, values can overlap the other calls; inactive = below that.

SMILES	Anthrax LF inh2	BoNT F protease	Autofluor counter	CCHFV vOTU inh	BoNT A protease	SARS 3CLpro inh
O=C(CN1CCC(C(=O)c2ccc(F)cc2)CC1)Nc1ccccc1	0.3	-0.9	19525*	2.9	0.6	-0.2
Cc1cc(C)cc(CSCC(=O)N/N=C/c2ccc(OCC(=O)NCc3ccco3)cc2)c1	-3.8	2.9	21576*	.	3.3	-2.6
Cc1ccc2c(c1)N(CC(=O)c1cccc(Cl)c1)C(=O)C(C)O2 (stereo unspecified)	-3.5	-1.7	23986*	-9.3	-1.9	-7.2
c1ccc(CNc2ncnc3c2oc2ccccc23)nc1	-3.6	-0.9	22122*	-4.3	?	-0.5
COc1cc2c(cc1OC)[C@](C)(c1ccccc1)C[C@@H]2NCC=C(C)C	.	.	.	-3.8	.	.
Cc1cc(N2CCCCCC2)nc2ccc(F)cc12	-36.7	-147.1	19022*	2.3	-20.5	-5.7
OCCCNc1ncnc2sc3c(c12)CCN(Cc1ccccc1)C3	-24.5	?	7833	-135.4	35.1*	3.1
COc1cccc(-c2nnn(CCC(=O)O)n2)c1	1.3	2.9	19600*	2.2	?	9.5
N#C/C(=C\c1ccccc1)C(=O)NC1CC1	-2.9	7.8	3093	-12.5	-1.1	-0.7
CC(C)N1C2OC(C3OC4C(O3)N(C(C)C)S(=O)(=O)N4C(C)C)OC2N(C(C)C)S1(=O)=O (stereo unspecified)	1.7	0.1	23341*	-6.7	0.1	-2.1
COC(=O)c1cc(NC(=O)CC2NCCNC2=O)cc(C(=O)OC)c1 (stereo unspecified)	-3.4	-3.3	10508	-10.7	-0.7	-6.0
FC(F)(F)c1cccc(Oc2ccc3c(C(F)(F)F)cc(C(F)(F)F)nc3n2)c1	-1.7	0.8	21842*	-0.1	?	3.1
Cc1ccc(C(=O)C2CCN(CC(=O)Nc3ccc4c(c3)OCCO4)CC2)cc1	-0.1	-3.4	23981*	-0.5	0.6	0.7
COc1ccc(CN2CCN(c3ccccc3)CC2)c(C)c1C	-1.1	-5.9	23743*	11.2	?	0.7
COC(=O)C[C@@H]1CC[C@H]2[C@H](COc3ccc(NC(=O)c4cccc(C(F)(F)F)c4)cc3C(=O)N2C)O1	.	.	.	-3.8	.	.
Clc1ccc(-c2csc(N/N=C/c3cccnc3)n2)c(Cl)c1	-2.2	-8.5	6647	12.1	0.4	-1.9
Cc1ccc(/C=C2\SC(=S)N(CC3CCCO3)C2=O)o1 (stereo unspecified)	0.5	?	3638	11.6	?	-6.0
COc1ccc(C(=O)N/C(=C/c2cccs2)C(=O)NCCCn2ccnc2)cc1OC	0.1	0.3	20263*	0.8	0.8	-1.1
CC(C)(C)C(=O)OC12CCCN(C1)/C(=C/c1ccc(Cl)cc1)C2 (stereo unspecified)	.	.	.	5.5	.	.
CCN(C(=O)COC(=O)c1ccc(Sc2ncn[nH]2)c([N+](=O)[O-])c1)c1ccccc1	.	.	.	-2.4	.	.
CN(C)c1ccc(P(=O)(OCc2ccccc2)C(O)c2cccnc2)cc1 (stereo unspecified)	0.3	1.4	20409*	-8.3	0.0	0.1
CN1CCN(C(=O)CCNC(=O)Cn2ccc3ccccc3c2=O)CC1	-11.6	3.8	6370	-2.3	1.6	1.6
CCN(CC)CCCOc1nc(C)nc2c1oc1ccccc12	1.8	-0.9	23099*	0.7	0.3	-0.8
CCC(C(=O)NC1CCCC1)N(C(=O)Cn1nnc(-c2ccc(OC)c(OC)c2)n1)c1cccc(O)c1 (stereo unspecified)	-0.5	7.2	5462	12.7	1.4	1.0
COc1ccc(C(C(=O)NC2CCCC2)N(C(=O)c2snc(-c3ccc(F)cc3)c2N)c2ccc(F)cc2)cc1 (stereo unspecified)	-2.1	-1.8	24202*	-3.2	-2.4	3.5
SMILES	Anthrax LF inh2	BoNT F protease	Autofluor counter	CCHFV vOTU inh	BoNT A protease	SARS 3CLpro inh
COc1ccc(N2CCN(CCNS(=O)(=O)c3ccc(F)cc3)CC2)cc1	.	.	.	-7.6	.	.
Cc1ccc(NC(=O)N2CCCC2C(=O)NCCC2=CCCCC2)cc1 (stereo unspecified)	-9.5	5.7	18611*	-5.0	?	1.3
Cc1cccc(NC(=O)Cn2nnc(-c3ccccc3F)n2)c1C	.	.	.	11.5	.	.
OCC(CO)(CO)N=Cc1c(O)ccc2ccccc12	0.1	2.1	16546*	18.0	0.3	3.9
O=C(c1c(F)cccc1F)N1CCCC(c2nc(-c3cccs3)no2)C1 (stereo unspecified)	-19.7	-23.1	3680	-17.4	-2.8	-1.5
COc1ccccc1N1CCN(C(=O)c2cc(-c3ccc(C)cc3)on2)CC1	6.2	6.9	6118	3.5	0.2	3.0
O=C(O)c1cc(N/N=C/c2ccc3c(c2)OCO3)ccc1Cl	-0.3	-2.8	4708	7.6	1.0	5.5
O=C1CCN(C(=O)Nc2cccc(Cl)c2)N1	-2.9	-1.5	22772*	7.9	-1.0	-5.7
Cc1nnc(NC(=O)CCSc2ccc(Cl)cc2)s1	0.2	-3.4	2675	-0.8	-0.2	-1.5
Cc1ccc(NC2=NC(c3ccc(F)cc3)n3c(nc(C)cc3=O)N2)cc1 (stereo unspecified)	-5.6	?	3768	-11.0	-0.1	0.4
Cc1ccccc1C(=O)N/N=C/c1ccncc1	-2.0	-0.8	19987*	6.0	?	-2.3
O=C(CS(=O)c1cccc(C(F)(F)F)c1)Nc1ccccc1Cl (stereo unspecified)	-1.6	-1.0	22990*	-0.3	-1.5	-7.3
O=C(CN1CCOCC1)Nc1nc(-c2ccccc2)cs1	3.6	-5.6	4108	-6.7	-2.7	4.7
COc1cccc(-c2noc(C3CCCN(C(=O)Cc4ccccc4)C3)n2)c1 (stereo unspecified)	-0.2	0.2	20892*	7.4	-0.5	1.4
C[C@@H]1ON(C)[C@H]2C[C@H]3c4cc(Nc5ccccc5)ccc4CCN3C[C@@H]12	.	.	.	10.8	.	.
CC(C)(C)c1ccc(Cn2nnc3c(=O)[nH]c(C4CCN(C(=O)Cc5cccs5)CC4)nc32)cc1	0.4	-1.2	20958*	18.5	-1.1	7.0
Cc1cnc(C(=O)OCC(=O)c2c[nH]c3ccccc23)cn1	11.5	?	9016	-3.8	4.9	.
COc1cc2cc(CN(Cc3ccc4c(c3)OCO4)C(=O)c3ccco3)c(=O)[nH]c2cc1OC	-3.6	-7.5	16500*	0.2	-2.4	2.4
O=C(c1cc2ccccc2oc1=O)N1CCN(C(=O)C2CCCO2)CC1 (stereo unspecified)	-4.5	-7.4	25648*	.	-8.2	-0.1
O=C(Nc1ccc(Oc2ccccc2)cc1)C1CCCN1S(=O)(=O)c1cccc2cccnc12 (stereo unspecified)	.	.	.	-1.1	.	.
COc1cc(N)c(C(=O)c2nccc3cc(OC)c(OC)cc23)cc1OC	.	.	.	6.8	.	1.8
Cn1nnc(-c2ccc(OCc3ccccc3F)cc2)n1	-5.0	-3.4	23800*	-4.2	-0.4	2.4
Nc1[nH]c(C(=O)c2ccccc2)c(-c2ccc(Cl)cc2)c1C(=O)c1c[nH]c2ccc(F)cc12	.	.	.	0.5	.	.
CC(C)OCCCNS(=O)(=O)c1ccc2c(c1)oc(=O)n2C	4.8	0.1	5787	-3.7	-0.2	-4.8
CC1=CC(C)(C)N(C(=O)CSc2nnc(N)s2)c2cc(C)c(C)cc21	-1.0	-2.7	23062*	8.0	-0.3	3.5
COc1ccc(N2CCN(C(=O)CCCOc3cc(=O)n(C)c4ccccc34)CC2)cc1	-3.9	-4.3	23028*	1.9	-1.0	3.0
Cc1ccc(NC(=O)CN2CCCCCC2)c(Br)c1	-2.1	-3.6	24257*	-6.2	-2.9	3.6
Cc1nc2c(C(=O)NCc3ccccc3)c[nH]n2c(=O)c1Cl	-7.7	7.1	20750*	2.0	5.4	7.0
